Screening results as filed in PubChem BioAssay.
An excerpt weighted towards active compounds, which were near 5.7% of everything screened.
GLP1R inv ag: qHTS of GLP-1 Receptor Inverse Agonists (Inhibition Mode). Glucagon-like peptide 1 receptor (Homo sapiens), P43220. HEK293 GLP-1R CRE-luciferase, luminescence, 24 h; GLP-1R form is constitutively active. Potency, µM (series often up to 38.3 µM), for the others: top-dose activity change, negative = inhibition, usual class: inhibitors. 410,000 tested, 1.6% active. AID 624417, 2012; further: potency means the concentration at half of the fitted maximal effect; on the % scale 0 is the no-effect control and ±100 the full control effect; nearly all actives have a fitted effect of over 55% in size
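Readout was luciferase luminescence, measured 12 min after detection reagent at room temperature. Beforehand, GLP-1R reporter HEK293 cells had sat 12 h, then received compounds for 24 hr at 37 deg C.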
DRD3 antagonist: qHTS of D3 Dopamine Receptor Antagonist: qHTS. D3R cells, DiscoveRx beta-arrestin luminescence, antagonist mode; active compounds read low. max response, negative = inhibition, %. 360,000 tested, 2.5% active. AID 652054, 2013; in the data active means max response below about -50%; inconclusive means no clear call, values can overlap the other calls; further: on the % scale 0 is the no-effect control and ±100 the full control effect
Target sequence (P35462 whole entry, looked up): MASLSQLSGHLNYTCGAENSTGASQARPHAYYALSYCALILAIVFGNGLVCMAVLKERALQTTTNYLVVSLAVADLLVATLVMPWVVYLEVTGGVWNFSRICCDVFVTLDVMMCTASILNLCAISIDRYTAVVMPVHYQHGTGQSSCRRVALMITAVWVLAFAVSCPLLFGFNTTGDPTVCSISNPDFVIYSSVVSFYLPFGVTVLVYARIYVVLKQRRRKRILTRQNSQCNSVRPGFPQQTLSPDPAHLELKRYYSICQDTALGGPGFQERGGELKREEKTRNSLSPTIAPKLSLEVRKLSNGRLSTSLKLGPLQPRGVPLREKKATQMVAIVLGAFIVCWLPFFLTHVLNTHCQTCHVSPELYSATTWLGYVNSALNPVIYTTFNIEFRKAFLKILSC
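Cells expressing the human receptor were seeded at 1500 cells/well, incubated overnight at 37 degrees C in 5% CO2, then exposed to library compounds with dopamine controls for 90 minutes at 37 degrees C before luminescent detection.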
HEK293 tox: qHTS of GLP-1 Receptor Inverse Agonists: Cytotox Screen; HEK293 cAMP-luciferase reporter cells, luminescence, 24 h; Potency, µM (doses to about 38.3 µM), for inactives: at the top dose activity change, negative = inhibition, most hits filed as inhibitors; 410,000 tested, 0.13% active;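 further: loss of luciferase light is scored as toxicity; potency means the concentration at half of the fitted maximal effect; on the % scale 0 is the no-effect control and ±100 the full control effect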
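1536-well qHTS counterscreen of the MLSMR; 200 cells/uL, 12 h pre-incubation, 23 nL cpd, 24 h at 37 deg C 5% CO2, luciferase detection reagent, 12 min RT, luminescence. Inhibition = undesired.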
D3 ag: qHTS of D3 Dopamine Receptor Agonist: qHTS; D(3) dopamine receptor (Homo sapiens), P35462; D3R DiscoveRx beta-arrestin cells, luminescence, 90 min; max activation, %; AID 652048, 2013; 410,000 tested, 0.58% active; in the data active means max activation above about 30%; further: 0% is about no effect
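Cells at 1500/well, incubated overnight, then treated with pinned compounds (dopamine as control) for 90 min at 37 degrees C. DiscoveRx reagent added for 30 - 60 minutes at room temperature; luminescence read.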
ClpP mod: qHTS Assay for Activators of ClpP | 340,000 tested, 1.9% active | Potency, µM (titrated, usually from 57.5 µM), inactives show top-dose activity change, negative = active | purified B. subtilis ClpP, FRET peptide cleavage, 20 min | ATP-dependent Clp protease proteolytic subunit (Bacillus subtilis (strain 168)), P80244; active means well fitted falling curve with a large enough effect; inconclusive means small, poorly fitted or top-dose-only effect; inactive means no such curve, though single readings can be large or run the other way; further: potency means the concentration at half of the fitted maximal effect; the source files actives as falling curves though it sought activators and does not explain the sign; nearly all actives have a fitted effect of over 65% in size
Target sequence (P80244 whole entry, looked up): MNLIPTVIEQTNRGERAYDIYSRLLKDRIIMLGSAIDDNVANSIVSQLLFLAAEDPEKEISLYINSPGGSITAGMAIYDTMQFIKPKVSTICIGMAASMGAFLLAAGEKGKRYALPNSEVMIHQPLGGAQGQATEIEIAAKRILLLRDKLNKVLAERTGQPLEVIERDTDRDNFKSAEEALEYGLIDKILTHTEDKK
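ClpP 10 microg/mL final, pH 8 Tris/KCl buffer with BSA, glycerol, Tween-20; compound pinned in; FRET-FV substrate; RT 20 min; Ex320/Em430; ΔFRET vs ADEP 5.8 microM, DMSO, no enzyme.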
GLP-1R agonist: qHTS of GLP-1 Receptor Agonists. Glucagon-like peptide 1 receptor (Homo sapiens), P43220. HEK293 GLP-1R CRE-luciferase, luminescence, 4-6 h; cells express a hypersensitive GLP-1R form. Potency, µM (titrated, usually from 45.6 µM), for the others: at the top dose activation, usual class: activators. 380,000 tested, 0.007% active. AID 624172, 2012; further: potency means the concentration at half of the fitted maximal effect; % of control where 0% means no effect
Starred values were filed as active, the others as inactive; ? = inconclusive; · = not tested or not shown. Unless noted, the call rests on the fitted dose curve; in most records, active means well fitted curve in the direction sought with a large enough effect; inconclusive means small, poorly fitted or top-dose-only effect, or another doubt; inactive means no such curve, though single readings can be large; an effect the other way counts as inactive or inconclusive.

SMILES	GLP1R inv ag	DRD3 antagonist	HEK293 tox	D3 ag	ClpP mod	GLP-1R agonist
CN(C)CCOc1ccccc1Cc1ccccc1	?	-75*	-11%	-82	-2%	1%
C=CCn1c(CCC(=O)O)ccc1-c1ccccc1	5%	-26	3%	-6	28µM*	0%
COC1CCCN(Cc2cn(C)nc2-c2ccc(Oc3ccccc3)cc2)C1 (centres undefined)	?	-52*	-1%	-3	·	12%
Cc1nc2ccccc2nc1OCC(=O)NCc1ccc2c(c1)OCO2	-3%	-65*	22%	1	-21%	10%
COCCNCCCCSc1ccc(Cl)cc1	?	-59*	2%	-1	-2%	-3%
COc1ccccc1CC(=O)Nc1ccc2nc(Nc3cccc(Cl)c3)cc(C)c2c1	?	·	-19%	-4	4%	-1%
CCOc1cccc(CN2CCC(n3nccc3NC(=O)CCCc3ccccc3)CC2)c1	10µM*	?	-6%	-10	-4%	17%
Cc1cccc(S(=O)(=O)c2c(N)n(/N=C/c3ccco3)c3nc4ccccc4nc23)c1	-2%	8	-12%	6	3.5µM*	-18%
Cc1ccc(SCC(=O)Nc2ccc(-c3nc4ccccc4[nH]3)cc2)cc1	-13%	0	-14%	-10	25µM*	-25%
OCC1OC(n2ccc3c(SCc4ccccc4)ncnc32)C(O)C1O (centres undefined)	2%	21	-2%	8	35µM*	2%
Cc1ccccc1CNC(=O)c1nn(-c2ccccc2F)nc1CO	10%	·	13%	-6	?	·
CCOc1ccc(-c2cc(C(=O)N3CCN(c4cc(Cl)ccc4C)CC3)c3ccccc3n2)cc1	1%	·	24%	6	-9%	·
CC(=O)c1ccc(NC(=O)CSc2nc(C3CC3)nc3ccccc23)cc1	-8%	-1	?	-14	0%	6%
COC(=O)c1c(SC)nc2ccccc2c1OCc1cccc(C)c1	-29%	·	1%	29	-5%	·
CC(=O)Nc1ccc2nc3c(=O)n(C)c(=O)n(C)c3nc2c1C	11%	·	8%	1	-5%	·
O=C(Nc1cccc(OC(F)(F)F)c1)C1Cc2c(-c3ccccc3Oc3ccccc3)ccnc2O1 (centres undefined)	13µM*	6	-3%	14	-7%	4%
c1ccc(Cc2c[nH]c3ccccc23)cc1	?	12	5%	2	-17%	-1%
CN1CCCC(CC2c3ccccc3Sc3ccccc32)C1 (centres undefined)	?	-68*	-22%	-79	1%	-8%
O=C(Oc1cccc2cccnc12)c1ccc2c(c1)OCCO2	4µM*	-84*	-5%	-4	-1%	11%
O=C(Nc1cc(S(=O)(=O)N2CCCCC2)ccc1Cl)c1ccccc1NS(=O)(=O)c1ccc(F)cc1	2.8µM*	0	?	2	?	-11%
O=C(NC(c1ccccc1)c1ccc2ccccc2n1)C1CCN(CCOc2ccc(Cl)cc2Cl)CC1 (centres undefined)	?	-22	?	-8	-29%	-10%
O=c1[nH]cnc2nc(-c3ccccc3)c(-c3ccccc3)nc12	1%	-27	-2%	-1	28µM*	-5%
CC1(C)C(=O)N(CCN2CCC(C(=O)c3ccc(F)cc3)CC2)c2ccccc21	5%	-84*	3%	-82	1%	-1%
CCOc1ccc2cc(C#N)c(SCC(=O)OCc3ccccc3)nc2c1	·	·	·	·	4%	·
Cn1cc(S(=O)(=O)N2CCCCCC2)cc1C(=O)N1CCN(c2ccc(Cl)cc2)CC1	?	·	-5%	1	0%	-1%
SMILES	GLP1R inv ag	DRD3 antagonist	HEK293 tox	D3 ag	ClpP mod	GLP-1R agonist
NC(=O)C1CCN(Cc2nc(-c3ccccc3)no2)CC1	-1%	29	-6%	34*	-1%	-10%
COC(=O)c1sc(N2C(=O)c3oc4ccccc4c(=O)c3C2c2ccc(O)cc2)nc1C (centres undefined)	8%	·	10%	-4	-1%	·
CC(C)N(Cc1nc(-c2ccc(Cl)cc2)no1)C(=O)C12CC3CC(CC(C3)C1)C2	6%	3	-3%	2	2%	-23%
C[C@H](NCCc1ccc(O)cc1)[C@@H](O)c1ccc(O)cc1	·	·	·	·	·	22%
CC(=O)O[C@H]1CC[C@@]2(C)C(=CCC3C2CC[C@]2(C)C(c4cccnc4)=CCC32)C1 (some centres undefined)	·	·	·	·	·	-4%
COc1ccccc1CNC(=O)CN(C)c1nn2c(=O)cc(C)nc2s1	0%	·	1%	-6	-1%	·
CC[C@H](C)C(=O)O[C@H]1C[C@H](O)C=C2C=C[C@H](C)[C@H](CC[C@@H](O)C[C@@H](O)CC(=O)O)[C@H]21	·	·	·	6	·	·
O=C(CN1C(=O)C2(SCC(=O)N2c2ccc(Cl)cc2)c2ccccc21)NCCc1ccccc1 (centres undefined)	5%	·	-8%	-3	1%	-1%
Cc1cccc(C(=O)Nc2cccc(OCc3cc(=O)n4ccccc4n3)c2)c1	-6%	·	-9%	-11	-10%	·
CCN(CC)CCCCN1c2ccccc2Sc2ccccc21	5µM*	-107*	?	-13	·	-2%
Cc1c(Cl)cccc1NS(=O)(=O)c1ccccc1	10µM*	?	19%	-13	-9%	10%
CCCc1cc(NCCOCCO)n2c(nc3ccccc32)c1C#N	13%	-57*	46%	5	4%	0%
Clc1cccc(-n2ncc3c(NCCCN4CCOCC4)ncnc32)c1	?	·	-7%	-18	-5%	·
Cc1ccccc1-c1noc(CSc2nc3ccccc3[nH]2)n1	?	·	3%	5	0%	0%
Cc1cc(/C=C\c2ccc3cc(N(C)C)ccc3[n+]2C)c(C)n1-c1ccccc1	2µM*	-61*	?	-42	-11%	0%
COc1ccc(NC(=O)Nc2cccc3c2O[C@H](CN(C)C(=O)Nc2ccc(OC)cc2)[C@@H](C)CN([C@H](C)CO)C3=O)cc1	-2%	65	0%	33*	2%	-3%
